Experimental data published in PubChem BioAssay (NCI).
About 83,000 compounds went through this panel and 20% of them were active in at least one assay; those are over-represented in the sample as a whole.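 How to read the values: 0–100, growth inhibition (40 = 60% inhibited); 0, no net growth; -100 to 0, cell death (-40 = 40% of starting cells died; -100 = all dead).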 Values without a mark were called inactive. The source made the active and inactive calls. How the source made its calls: active means growth percent below 10; inactive means the rest.

What was measured:
Assay in all cases: NCI-60 one-dose screen, 48 h (100 = growth as untreated, 0 = no growth, -100 = all killed)
Conditions in all cases: 10 µM
[1] = test system: NCI-H23 lung
[2] = test system: NCI-H226 lung
[3] = test system: NCI-H322M lung
[4] = test system: HOP-62 NSCLC
[5] = test system: NCI-H460 lung
[6] = test system: HOP-92 NSCLC
[7] = test system: NCI-H522 lung
[8] = test system: A549/ATCC NSCLC
[9] = test system: 786-0 renal
[10] = test system: COLO 205 colon

With `CN1/C(=C\C(I)C(I)C2=[N+](C)c3ccccc3C2(C)C)C(C)(C)c2ccccc21` (centres undefined) the growth [1] was 3.16% (active), the growth [2] was 16.5% and the growth [3] was 20.9%. For the same molecule, the growth [4] was 5.15% (active), the growth [5] was 4.27% (active) and the growth [6] was -25.7% (active). The growth [7] was -14.1% (active), the growth [8] was 11.3% and the growth [9] was 23.2%. For the same molecule, the growth [10] was -20.6% (active).
`CCSc1nc2c([nH]1)c(=O)n(C)c(=S)n2C` showed a growth [1] of 98.6%, a growth [2] of 117% and a growth [3] of 117%. It also gave a growth [4] of 98%, a growth [5] of 107% and a growth [6] of 103%. For the same molecule, the growth [7] was 102%, the growth [8] was 107% and the growth [9] was 100%. The growth [10] was 106%.
In the case of `COc1cc(C(=O)n2nc(N)c3c(C)cc(C)nc32)cc(OC)c1OC`, the growth [1] is reported as 88.8%, the growth [2] is reported as 92.1% and the growth [3] is reported as 88.6%. The growth [4] was 79.3%, the growth [5] was 89.9% and the growth [6] was 93.5%. The growth [7] was 41%, the growth [8] was 55.7% and the growth [9] was 90.4%. For the same molecule, the growth [10] was 67.6%.
For `CCOc1ccc(-n2cc(-c3ccc(N(C)C)cc3)[n+]3c2CCCCC3)cc1`, the growth [1] was 0.183% (active), the growth [2] was 18.6% and the growth [3] was 45.3%. For the same molecule, the growth [4] was 3.02% (active), the growth [5] was 5.52% (active) and the growth [6] was -8.52% (active). For the same molecule, the growth [7] was -0.392% (active), the growth [8] was 22.4% and the growth [9] was 20.7%. The growth [10] was -68.6% (active).
For `CCN1CCN(c2nc(NNC(=O)c3cccc(OC)c3)nc(N3CCN(C(c4ccccc4)c4ccccc4)CC3)n2)CC1`, the growth [1] was 78.5%, the growth [2] was 94.5% and the growth [3] was 89.7%. The growth [4] was 87.1%, the growth [5] was -9.84% (active) and the growth [6] was 42.8%. For the same molecule, the growth [7] was 97%, the growth [8] was 65.3% and the growth [9] was 72.8%. The growth [10] was -31.6% (active).
Molecule `COc1cc(C2CC(=O)Nc3c2c(C)nn3-c2nc3ccccc3[nH]2)cc(OC)c1O` (centres undefined) has a growth [1] of 36.8%, a growth [2] of 66% and a growth [3] of 80.4%. For the same molecule, the growth [4] was 88.6%, the growth [5] was 36.2% and the growth [6] was 32%. It also gave a growth [7] of 64.8%, a growth [8] of 40.1% and a growth [9] of 53.1%. It also gave a growth [10] of 106%.
For `C/C(=N\NC(=O)c1sc(=S)n(C)c1N)c1cc2ccccc2o1`, the growth [1] was 71.6%, the growth [2] was 73.9% and the growth [3] was 45.4%. For the same molecule, the growth [4] was 69.4%, the growth [5] was 37.2% and the growth [6] was 58.8%. For the same molecule, the growth [7] was 36.2%, the growth [8] was 45.4% and the growth [9] was 57.3%. For the same molecule, the growth [10] was 107%.
For `COc1ccc(C2CC(c3ccc(-c4ccccc4)cc3)=NN2c2ccc(S(N)(=O)=O)cc2)cc1` (centres undefined), the growth [1] was 80.9%, the growth [2] was 74.9% and the growth [3] was 68.5%. It also gave a growth [4] of 90.8%, a growth [5] of 41.9% and a growth [6] of 35.6%. It also gave a growth [7] of 40.3%, a growth [8] of 47.3% and a growth [9] of 92.1%. For the same molecule, the growth [10] was 83.8%.
With `O=S(=O)(NC1c2ccccc2Oc2ccccc21)c1cc(Cl)ccc1Cl` the growth [1] was 97.6%, the growth [2] was 83.4% and the growth [3] was 90%. The growth [4] was 89.4%, the growth [5] was 105% and the growth [6] was 60.2%. It also gave a growth [7] of 29.5%, a growth [8] of 97.1% and a growth [9] of 84.6%. It also gave a growth [10] of 98.9%.
In the case of `COc1ccc(-c2csc(-c3cc(Cl)cc(Cl)c3Cl)n2)cc1`, the growth [1] is reported as 91.4%, the growth [2] is reported as 88.9% and the growth [3] is reported as 98.6%. For the same molecule, the growth [4] was 91.1%, the growth [5] was 97.9% and the growth [6] was 85.8%. The growth [7] was 81.8%, the growth [8] was 54.5% and the growth [9] was 111%. The growth [10] was 91.6%.
`S=C(Cc1ccc(-c2ccccc2)cc1)N1CCOCC1` showed a growth [1] of 104%, a growth [2] of 91.7% and a growth [3] of 96%. It also gave a growth [4] of 93.6%, a growth [5] of 103% and a growth [6] of 83.1%. For the same molecule, the growth [7] was 89.8%, the growth [9] was 93.6% and the growth [10] was 103%.
In the case of `COc1ccc(C(=O)/C=C/c2cc(-c3ccc(OC)c(OC)c3)n[nH]2)cc1OC`, the growth [1] is reported as 8.17% (active), the growth [2] is reported as 58% and the growth [3] is reported as -13.5% (active). The growth [4] was -33.5% (active), the growth [5] was -42.2% (active) and the growth [6] was -59.3% (active). The growth [7] was -89.4% (active), the growth [9] was -64.2% (active) and the growth [10] was -60.7% (active).
With `COc1cc(/C=C/C(=O)c2cc(-c3ccc(F)cc3)ccc2O)cc(OC)c1OC` the growth [1] was 56.3%, the growth [2] was 83.5% and the growth [3] was 93.6%. It also gave a growth [4] of 115%, a growth [5] of 80.6% and a growth [6] of 57.8%. For the same molecule, the growth [7] was 58.7%, the growth [9] was 94.1% and the growth [10] was 88.2%.
Molecule `O=[N+]([O-])c1ccc(Br)o1` has a growth [1] of 94.4%, a growth [2] of 93.1% and a growth [3] of 103%. The growth [4] was 100%, the growth [5] was 113% and the growth [6] was 102%. The growth [7] was 84.4%, the growth [9] was 99.2% and the growth [10] was 105%.
`COc1ccc(-c2cc(=O)n(-c3nc4ccccc4[nH]3)[nH]2)cc1OC` gave a growth [1] of 80.4%, a growth [2] of 85.1% and a growth [3] of 66.6%. For the same molecule, the growth [4] was 71.6%, the growth [5] was 41.4% and the growth [6] was 17.4%. For the same molecule, the growth [7] was 49.2%, the growth [9] was 83% and the growth [10] was 113%.
With `O=C1/C(=C/c2cccs2)CCC/C1=C\c1cccs1` the growth [1] was 81.5%, the growth [2] was 80.9% and the growth [3] was 85.3%. It also gave a growth [4] of 96.7%, a growth [5] of 92.1% and a growth [6] of 66%. It also gave a growth [7] of 76.7% and a growth [9] of 108%.
`CC(Oc1ccc(Cl)cc1)c1ccccc1` (centres undefined) showed a growth [1] of 102%, a growth [2] of 93% and a growth [3] of 87.1%. For the same molecule, the growth [4] was 98.3%, the growth [5] was 104% and the growth [6] was 95%. For the same molecule, the growth [7] was 103%, the growth [9] was 98.5% and the growth [10] was 105%.
For `Cc1cc(C#Cc2ccccc2)ccc1-n1c(/C=C/c2cc(O)ccc2O)nc2ccccc2c1=O`, the growth [1] was -11.6% (active), the growth [2] was -41% (active) and the growth [3] was -19.5% (active). For the same molecule, the growth [4] was -33.1% (active), the growth [6] was -17.9% (active) and the growth [7] was -74.6% (active). For the same molecule, the growth [8] was 8.93% (active) and the growth [9] was 17.4%.
With `O=C(N/N=c1/ccoc2cccnc12)N1CCN(c2ncccn2)CC1` the growth [1] was 26.4%, the growth [2] was 37.6% and the growth [3] was 39.1%. It also gave a growth [4] of 24.5%, a growth [5] of 15.2% and a growth [6] of 64.2%. For the same molecule, the growth [7] was 9.96% (active), the growth [9] was 40.4% and the growth [10] was 4.3% (active).
`COc1cc(CSc2nc3ccc(C)cc3c(=O)n2Cc2ccccc2)cc(OC)c1OC` showed a growth [1] of 21.3%, a growth [2] of 47.3% and a growth [3] of 46.2%. For the same molecule, the growth [4] was 40.5%, the growth [5] was 17.7% and the growth [6] was 56.6%. For the same molecule, the growth [7] was -14.5% (active), the growth [9] was 46.8% and the growth [10] was -18.7% (active).
`Cc1ccc([P+](Cc2ccccc2)(c2ccccc2)c2ccccc2)cc1` showed a growth [1] of 12.4%, a growth [2] of 28.3% and a growth [3] of 16.2%. The growth [4] was 23.7%, the growth [5] was 12.4% and the growth [6] was -25.3% (active). For the same molecule, the growth [7] was -21.6% (active), the growth [9] was 21.3% and the growth [10] was -68.9% (active).
For `CNC(=O)c1cc(Oc2ccc(NC(=O)Nc3ccc(Cl)c(C(C)(C)C)c3)c(F)c2)ccn1`, the growth [1] was 19.7%, the growth [2] was 36.2% and the growth [3] was 107%. The growth [4] was 64.4%, the growth [5] was 48.8% and the growth [6] was 75.9%. The growth [7] was 28.7%, the growth [9] was 79% and the growth [10] was 19.6%.
Work on `C[C@]12CC[C@H]3[C@@H](CC=C4C[C@@H](O)CC[C@@]43C)[C@@H]1CC[C@@H]2C(=O)C/C=N/O` yielded a growth [1] of 86.6%, a growth [2] of 107% and a growth [3] of 88.5%. For the same molecule, the growth [4] was 76.8%, the growth [6] was 54.9% and the growth [7] was 79.4%. It also gave a growth [8] of 89.5%, a growth [9] of 90.8% and a growth [10] of 101%.
Molecule `N#CCC1CCCC1` has a growth [1] of 115%, a growth [2] of 107% and a growth [3] of 111%. It also gave a growth [4] of 92.7%, a growth [5] of 105% and a growth [6] of 80%. It also gave a growth [7] of 109%, a growth [9] of 96.3% and a growth [10] of 109%.
In the case of `CC(C)(C)c1ccc(OCCCCCCN2CCNCC2)cc1`, the growth [1] is reported as 61.5%, the growth [2] is reported as 73.4% and the growth [3] is reported as 85.1%. It also gave a growth [4] of 67.8%, a growth [5] of 35.4% and a growth [6] of 16.8%. The growth [7] was 66.2%, the growth [9] was -50.7% (active) and the growth [10] was -66.7% (active).
In the case of `O=C(Nc1ccc(CN2CCOCC2)cc1)c1ccc(-c2cc(Cl)ccc2Cl)o1`, the growth [1] is reported as 82.7%, the growth [2] is reported as 72.5% and the growth [3] is reported as 51.4%. The growth [4] was 71.4%, the growth [5] was 5.58% (active) and the growth [6] was 19.2%. The growth [7] was 66.7%, the growth [9] was 63% and the growth [10] was -82.1% (active).
In the case of `CCn1nc(-c2ccc(C(=O)OC)cc2)nc2c(=O)n(C)c(=O)nc1-2`, the growth [1] is reported as 104%, the growth [2] is reported as 33.5% and the growth [3] is reported as 45.4%. For the same molecule, the growth [4] was -1.34% (active), the growth [5] was 47.8% and the growth [6] was -13.1% (active). For the same molecule, the growth [7] was 77%, the growth [9] was -18.7% (active) and the growth [10] was 87.2%.
For `O=C(NNC(=O)c1ccncc1)Nc1ccc([N+](=O)[O-])cc1`, the growth [1] was 94.7%, the growth [2] was 115% and the growth [3] was 105%. It also gave a growth [4] of 97%, a growth [5] of 105% and a growth [6] of 103%. For the same molecule, the growth [7] was 88.5%, the growth [9] was 107% and the growth [10] was 112%.
`CC(C)C[C@H](NC(=O)CCn1ccc2ccccc2c1=O)B(O)O` was tested, and the growth [1] was 63.4%, the growth [2] was -16.2% (active) and the growth [3] was 91%. For the same molecule, the growth [4] was 82.7%, the growth [5] was 93.8% and the growth [6] was 90.1%. It also gave a growth [7] of 19.9%, a growth [9] of 48.5% and a growth [10] of 48.7%.
